# PubChem BioAssay (NCI)
# About 83,000 compounds went through this panel and 20% of them were active in at least one assay; those are over-represented in the sample as a whole.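 A percent growth of 40 corresponds to 60% growth inhibition; 0 means no net growth; -100 means all cells died. Active threshold: below 10.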 Unmarked numbers belong to inactive results. Active and inactive are the calls of the source.
# Tests used:
# Experiment in all cases: NCI-60 one-dose screen, 48 h (100 = growth as untreated, 0 = no growth, -100 = all killed)
# HT29 colon = details: 10 µM unless noted
# SNB-75 CNS = details: 10 µM unless noted
# SNB-19 CNS = details: 10 µM unless noted
# U251 CNS = details: 10 µM unless noted
# PC-3 prostate = details: 10 µM unless noted
# SK-MEL-5 melanoma = details: 10 µM unless noted
# UACC-62 melanoma = details: 10 µM unless noted
# LOX IMVI melanoma = details: 10 µM unless noted
# SK-MEL-28 melanoma = details: 10 µM
# SK-MEL-2 melanoma = details: 10 µM unless noted
SMILES,growth (HT29 colon) [%],growth (SNB-75 CNS),growth (SNB-19 CNS) [%],growth (U251 CNS) [%],growth (PC-3 prostate) [%],growth (SK-MEL-5 melanoma),growth (UACC-62 melanoma) [%],growth (LOX IMVI melanoma),growth (SK-MEL-28 melanoma) [%],growth (SK-MEL-2 melanoma) [%]
COc1ccc(OC)c(N(CCN2C(=O)c3ccccc3C2=O)C(=O)CCl)c1,12.5,87.4%,114,60.9,31.9,94%,70.5,-11.8% (active),100,72.3
O=C1Nc2ccccc2/C1=C/c1ccc[nH]1,110,105%,90.3,83,106,58.7%,97.7,98.8%,114,103
COc1cccc2c1C=C1CCCCC3=Cc4c(OC)cccc4OC13O2,16.3,-18.1% (active),51.3,30.9,33.7,50.3%,24.2,32.8%,53.6,48.6
Cc1ccc(C2CC(c3ccc(Nc4nc(NCCO)nc(Nc5ccc(Cl)cc5)n4)cc3)=NN2c2cc(Cl)cc(Cl)c2)cc1 (stereo not given),107,85.2%,106,97.4,98.9,92.4%,89.5,98.7%,105,122
Cc1ccc(F)cc1NC(=O)c1cc(Cl)ccc1Nc1ccccc1,17.8,53.6%,59.4,42.5,23.2,70.9%,65.4,49.4%,89.6,54.9
CCOC(=O)c1sc(-c2ccc(OS(=O)(=O)c3ccccc3[N+](=O)[O-])c(C=O)c2)nc1C,110,73.4%,76.1,43,70,-57.3% (active),64,-6.91% (active),79.4,86.6
O=C1c2cc(Cl)ccc2Oc2cc([N+](=O)[O-])ccc2N1c1ccc(F)cc1F,79,69.8%,91.9,86.6,89.4,68.7%,81.2,95.4%,114,80.3
CC(=O)Nc1nc2c(s1)CCc1c-2cn(S(=O)(=O)c2ccccc2)c1-c1ccccc1,78.1,82.8%,93.6,62.4,40.9,43.9%,58,47.1%,95.1,94.5
CCCCc1c(CCC)c(=N)c2ccccc2n1C,26.6,96.8%,111,59.3,77.2,78%,97.9,59%,72.2,101
